{"source": "the supplement of paper PMC6555819", "data": [{"test_system": "VDR:RXRa (NR concentration 270 nM, RXRa partner concentration 90 nM)", "assay": "PBM binding z-score (relative to random genomic background probes); higher = stronger binding; sequences stand for … in GC…GCGATTGACAGCGTAGAATGAAGG", "description": "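Protein-binding microarray (Agilent 4x180K custom design, double-stranded 60-nt probes: 5' GC cap, 34-nt variable region, 24-nt constant primer region; full probe sequence given). Purified or IVT nuclear receptor:RXRα heterodimers (3:1 NR:RXRα, mostly 270:90 nM) or homodimers were incubated for 1 h in PBS with 2% milk and no ligand, then detected with Alexa488 antibodies. Fluorescence from o1-orientation probes (~5 replicates averaged) was converted to z-scores against 500 random hg19 background probes. Variable regions are seed direct-repeat (DR0–DR5) sites, all their single-nucleotide variants and half-site ablations.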", "values": [{"sequence": "CTACAAAGGTGAACAAGGTCGTTGATTACTATTC", "PBM binding z-score": 6.38}, {"sequence": "CATACAGGCTCAGCTAGGCCAGAGTAGGGACGGC", "PBM binding z-score": -0.721}, {"sequence": "TCTTGTAGATCAACAGGAGGTTAAGATAGATCGA", "PBM binding z-score": 0.488}, {"sequence": "ATCGAAAGGTCGACGAGGTGAGTATACACCGTTT", "PBM binding z-score": 5.23}, {"sequence": "CGAACTATGTCATCCAGGACAGTGAATACATTGA", "PBM binding z-score": 1.05}, {"sequence": "CCTATTAGTTGAACATAAGGGCAACCGAAGCTCG", "PBM binding z-score": 0.603}, {"sequence": "GCTATTAGTTGCAAGGGCAACCGAATGATTCTCG", "PBM binding z-score": 0.134}, {"sequence": "ATATATAGGTTAGCTGGGGTCATTCAGACTAGGC", "PBM binding z-score": 6.61}, {"sequence": "ACTATTAGTTGACTTAGGGCAATCGATACGACGC", "PBM binding z-score": 0.462}, {"sequence": "AATACAGGCTCATCGTAGGCCAGAGTACGCACAG", "PBM binding z-score": -0.438}, {"sequence": "ACAGACAGGTGATGAAGGTAACTCACGCTATCAT", "PBM binding z-score": 0.327}, {"sequence": "TCGAGTAGGTTAGTCGGGGTATTCAGCCAACATA", "PBM binding z-score": 0.453}, {"sequence": "CGTCCAAGGTCAGCAGGTCAGTGAGAGCGACGTG", "PBM binding z-score": 4.04}, {"sequence": "ATCTCTAGGTAACCAAGTTCAGTGATTGCCGAAC", "PBM binding z-score": 4.17}, {"sequence": "CGTCCAAGGTCATAGGACGTCAGTGAAGACAGAT", "PBM binding z-score": 4.13}, {"sequence": "GGAACGGGGGCAAAGTTGATAGCATCTGTCGACG", "PBM binding z-score": 3.25}, {"sequence": "AATACAGGGTCACTAGGCCAGAGCAGGTACGAAT", "PBM binding z-score": 4.03}, {"sequence": "ATCGAAAGGTCGTGAGATGAGTATACAGAAAGGC", "PBM binding z-score": 3.09}, {"sequence": "GTACCAAGGTGAATATGTCGTTGATGAGTAGGCG", "PBM binding z-score": -0.0532}, {"sequence": "GCAGACAGGTGAAACGCAGATAACTCAGGGTGGC", "PBM binding z-score": -0.407}, {"sequence": "CCAGACAGGTGAGAACGTAACTCAGCCTCGATTA", "PBM binding z-score": -0.0392}, {"sequence": "TCGAGTAGGTTAGGTGCATTCAGAATGGCGTCGA", "PBM binding z-score": 0.44}, {"sequence": "ACTAGTCGGTCAGCTGAGGTCACACACAATTCGG", "PBM binding z-score": 5.12}, {"sequence": "TCAGATAGGTAAAAGGTGAAAGTCGGTGTGGTAA", "PBM binding z-score": 0.851}, {"sequence": "CGTACTGGGCCAAAGGTCATTGATTCCAATGCTC", "PBM binding z-score": 5.07}, {"sequence": "CGTCCCAGGTCAGCAGGTCAGTGAAAGCGACGTG", "PBM binding z-score": 2.54}, {"sequence": "TCATATACGTAAAAGGTGAAAGTCGGTGTGGTAA", "PBM binding z-score": 1.43}, {"sequence": "TAGCCTAGGTCAGATAGGGCCAGTATACGCTATA", "PBM binding z-score": 1.11}, {"sequence": "CCTACTGGGCCTTCAGGTCATTGATATCAACGTT", "PBM binding z-score": 1.45}, {"sequence": "CCTACTGGGCCACGAAGGGTCATTGATTCAGTGA", "PBM binding z-score": 3.09}, {"sequence": "TCTTGTAGATCAACAGGAGGTTAAGAAAGATCGA", "PBM binding z-score": 0.453}, {"sequence": "TCTACTTGGTCAAAGGTCACACACTCGAAATGCG", "PBM binding z-score": 5.28}, {"sequence": "TCGAGTAGGTTAGGGGCATTCATAATGGCGTCGA", "PBM binding z-score": 0.655}, {"sequence": "TCATATAGGTAATACAGGTGATAGTCGGCATCTA", "PBM binding z-score": 1.04}, {"sequence": "TCAGACAGGTGAAGGGAACTCAGGTACGCAGTCG", "PBM binding z-score": 0.951}, {"sequence": "ATATGTACGTTATCGGGTCATTCAGTTTGCGCAT", "PBM binding z-score": 5.03}, {"sequence": "CGTCCAAGGTCAGCAGGTCGGTGAAAGCGACGTG", "PBM binding z-score": 3.71}, {"sequence": "CGAACTAGGTCTTTGACAGGACAGTGAATAGTAA", "PBM binding z-score": -0.318}, {"sequence": "CACACTAGGTCACCGGAAGGTCAAAGTCCGCATG", "PBM binding z-score": 5.97}, {"sequence": "CCTTACGGGTCACGAGGTTATATCACGACGAGCG", "PBM binding z-score": 5.38}]}]}
